Unmarked numbers belong to inactive results. Active and inactive are the calls of the source. Cut-off read from the data, not from the text of the source: active = inhibition above about 30%; inactive = the rest.
assay: growth suppression of yeast trafficking mutant, preliminary HTS, modulators of trafficking downstream of Golgi apparatus project, 1536-format plate, OD 615 nm (AID 637); settings: yeast transport mutant growth, absorbance 615 nm, 18 h; hits give high values

| SMILES | inhibition |
| --- | --- |
| COc1ccc(Cl)cc1C(=O)NCCc1ccc(S(=O)(=O)NC(=O)NC2CCCCC2)cc1 | -1.33% |
| Clc1ccc(C2=Nn3c(nnc3-c3n[nH]c4c3CCC4)SC2)cc1Cl | 6.77% |
| C(=C\c1ccccc1)/CSc1nnc(-c2ccccn2)n1Cc1ccco1 | -0.16% |
| CC(C)Cn1c2c(c(O)c(C(=O)Nc3ncccc3O)c1=O)CCCC2 | -2.91% |
| Oc1ccc(/C=C/c2cc(O)cc(O)c2)cc1 | -5.17% |
| N#Cc1ccccc1Cn1c(=O)n(Cc2ccc(C(=O)NCc3ccco3)cc2)c(=O)c2ccccc21 | -7.21% |
| CO[C@H]1C[C@@H]2CC[C@@H](C)[C@@](O)(O2)C(=O)C(=O)N2CCCC[C@H]2C(=O)O[C@H]([C@H](C)C[C@@H]2CC[C@@H](O)[C@H](OC)C2)CC(=O)[C@H](C)C=C(C)[C@@H](O)[C@@H](OC)C(=O)[C@H](C)C[C@H](C)C=CC=CC=C1C | 82.2% (active) |
| COc1ccc(-n2cc(-c3ccccc3)c3c(N4CCN(CCO)CC4)ncnc32)cc1 | 0.48% |
| O=C(O)c1cc(O)c2c(c1)C(=O)c1cccc(O)c1C2=O | 1.83% |
| C(=C\c1ccccc1)/CN1CCN(C(c2ccccc2)c2ccccc2)CC1 | -3% |
| Oc1cccc(Nc2nc(NCC3CCCO3)c3ccccc3n2)c1 (stereo not given) | 3.17% |
| Clc1ccc(OCc2nnc(SCCN3CCCCC3)n2Cc2ccco2)cc1 | -1.82% |
| CCC(=O)Oc1ccc(/C(CC)=C(\CC)c2ccc(OC(=O)CC)cc2)cc1 | -4.67% |
| O=S(=O)(c1cccc2cnccc12)N1CCCNCC1 | 4.5% |
| O=C(Nc1ccc2nn(-c3ccccc3)nc2c1)c1ccc(Br)o1 | -10.3% |
| CCc1oc2ccccc2c1C(=O)c1cc(Br)c(O)c(Br)c1 | 54.7% (active) |
| O=C(Nc1ccc2oc(Cc3ccc(Cl)cc3)nc2c1)c1cccnc1 | -0.55% |
| CC(=O)Nc1ccccc1OCC(=O)c1cc(C)n(Cc2cccs2)c1C | -3.45% |
| O=C(CCCN1CCC(O)(c2ccc(Cl)cc2)CC1)c1ccc(F)cc1 | -3.17% |
| COC(=O)c1ccccc1NC(=O)Cn1c(-c2nonc2N)nc2ccccc21 | -4.84% |
| CCCCC[C@H](O)/C=C/[C@H]1C=CC(=O)[C@@H]1C/C=C\CCCC(=O)O | -0.5% |
| Cc1ccc(-c2cc(C(F)F)nc(NCC3CCCO3)n2)cc1 (stereo not given) | -5.25% |
| CCc1nnc(NC(=O)c2ccc(S(=O)(=O)N(CC(C)C)CC(C)C)cc2)o1 | 0.66% |
| COc1ccc(Br)cc1-c1noc(-c2ccccc2)n1 | -4.36% |
| Fc1ccc(C(c2ccc(F)cc2)N2CCN(C/C=C/c3ccccc3)CC2)cc1 | -1.17% |

Source: PubChem BioAssay
